High-throughput results (PubChem BioAssay)
Only some compounds are listed: those with a hit (about 11% of all), similar ones and a draw of the others.
L3MBTL1 block = L3MBTL1 (human) inhibition | Q9Y468 | AlphaScreen L3MBTL1–H3K9me1 peptide binding | Potency, µM (titrated, usually from 57.1 µM), actives largely listed as inhibitors | actives 0.66% (n = 230,000); note: nearly all actives have a fitted effect of over 60% in size
Target sequence (Q9Y468 whole entry, looked up): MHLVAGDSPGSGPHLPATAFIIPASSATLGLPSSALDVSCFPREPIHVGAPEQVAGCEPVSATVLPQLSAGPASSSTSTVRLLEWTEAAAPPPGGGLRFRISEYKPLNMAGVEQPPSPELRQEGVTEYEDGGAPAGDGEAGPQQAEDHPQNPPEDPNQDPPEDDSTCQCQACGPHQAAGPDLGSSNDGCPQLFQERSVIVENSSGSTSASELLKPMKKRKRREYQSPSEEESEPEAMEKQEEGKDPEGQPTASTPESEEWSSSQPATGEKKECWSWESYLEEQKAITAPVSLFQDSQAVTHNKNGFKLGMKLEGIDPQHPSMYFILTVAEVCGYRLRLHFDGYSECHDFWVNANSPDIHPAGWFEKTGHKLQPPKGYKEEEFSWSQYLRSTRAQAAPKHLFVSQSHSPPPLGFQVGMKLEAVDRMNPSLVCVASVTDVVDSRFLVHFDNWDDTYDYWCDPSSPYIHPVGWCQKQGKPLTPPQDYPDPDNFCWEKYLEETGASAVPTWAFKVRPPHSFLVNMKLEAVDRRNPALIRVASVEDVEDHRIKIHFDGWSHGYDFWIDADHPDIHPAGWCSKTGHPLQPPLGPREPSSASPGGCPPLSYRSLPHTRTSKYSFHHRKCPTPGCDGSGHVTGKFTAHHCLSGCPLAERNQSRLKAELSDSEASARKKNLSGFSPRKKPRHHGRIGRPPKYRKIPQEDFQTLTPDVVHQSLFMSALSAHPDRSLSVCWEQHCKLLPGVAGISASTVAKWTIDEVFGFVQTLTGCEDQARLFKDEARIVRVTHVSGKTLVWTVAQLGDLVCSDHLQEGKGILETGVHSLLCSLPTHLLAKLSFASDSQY
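L3MBTL1 (50 nM) pre-complexed 30 min with biotinylated H3(1-15)K9me1 peptide (75 nM), then compounds added for 30 min at room temperature; AlphaScreen streptavidin donor/nickel chelate acceptor beads (10 ug/mL final) read after 30 min dark incubation.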
JMJD2A Tudor inh = blocks the human JMJD2A Tudor domain. actives 4.4% (n = 390,000). Potency, µM (highest dose often 114 µM), hits mostly inhibitors. AID 504339. O75164. AlphaScreen JMJD2A-Tudor / H3K4me3 peptide binding; note: nearly all actives have a fitted effect of over 50% in size
HP1b chromo inh = inhibitors of HP1-beta chromodomain binding to methylated histone tails. actives 0.56% (n = 390,000). P83916. AID 540317. Potency, µM (top dose mostly 114 µM), hits mostly inhibitors. AlphaScreen HP1-beta / biotin-H3K9me3 peptide binding; note: nearly all actives have a fitted effect of over 70% in size
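AlphaScreen: HP1-beta (50 nM) preformed 30 min with biotin-H3(1-18)K9me3 peptide (50 nM) in PBS pH 7.4, 0.01% Tween-20. Compound added for 30 min at RT, then streptavidin donor/nickel chelate acceptor beads (10 ug/mL) for 30 min.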
BAZ2B inh = blocks human BAZ2B. actives 4.4% (n = 360,000). Potency, µM (doses to about 114 µM), most hits filed as inhibitors. AlphaScreen BAZ2B-H3K14Ac peptide displacement; note: nearly all actives have a fitted effect of over 60% in size
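AlphaScreen displacement of biotin-H3(5-23)K14Ac peptide (50 nM final) from BAZ2B (50 nM final) in PBS pH 7.4, 0.01% Tween-20; complex preformed 30 min RT, then compounds (top 110 uM) 30 min RT, beads 20 min dark.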
PI5P4Ka inh = inhibitors of human PI5P4K alpha; P48426; PI5P4Kalpha enzyme, ADP-Glo luminescence, 60 min; hits give low values; max response, %; actives 1.2% (n = 330,000); AID 652105; active = max response of -50% or lower; inconclusive = between -30% and -50%; inactive = -30% or higher; note: value at the top dose of about 77 µM
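Reactions run in 0.038 M HEPES pH 7.4, 0.28 mM EGTA, 0.1% CHAPS and 5% DMSO, with PI5P4Kalpha, substrate, compound and 5 microM ATP final, one hour at room temperature. Readout is ADP-Glo luminescence.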
G9a block = blocks human histone lysine methyltransferase G9a. Potency, µM (highest dose often 102 µM), hits mostly inhibitors. actives 8.8% (n = 350,000). Q96KQ7. G9a H3K9 monomethylation, AlphaScreen, 2 h; note: nearly all actives have a fitted effect of over 75% in size
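G9a (20 nM) preincubated 15 min RT with compounds, then 500 nM biotinylated H3K9 peptide and 20 uM SAM added; 2 h RT reaction. Monomethyl-H3K9 product detected by AlphaScreen with anti-H3K9me1 antibody, streptavidin donor and anti-rabbit IgG acceptor beads.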
Each line names hits and unclear results; the compound was inactive in the other large screens; ! = not confirmed by another sample. Unless noted, calls come from the whole dose curve; as a rule, active = well fitted inhibition curve with a large enough effect; inconclusive = small, poorly fitted or top-dose-only effect; inactive = no such curve, though single readings can be large or run the other way.

Cc1nn(Cc2ccc(Cl)cc2)c(C)c1NC(=O)c1cc(-c2ccc3c(c2)OCO3)on1	none (no result: PI5P4Ka inh)
O=[N+]([O-])c1ccc(NC(=S)NCCc2ccc(F)cc2)cc1	JMJD2A Tudor inh inconclusive, BAZ2B inh 79µM, G9a block inconclusive
CCNC(=O)c1c(NC(=O)c2cc(=O)c3ccc(C)c(C)c3o2)sc2c1CCCC2	none (no result: L3MBTL1 block, PI5P4Ka inh)
CCOC(=O)C1CCN(c2nc3c(S(=O)(=O)c4ccc(Br)cc4)nnn3c3ccsc23)CC1	none (no result: L3MBTL1 block, PI5P4Ka inh)
COCCCN=C1NN=C(c2cc(C)n(-c3ccccc3F)c2C)CS1	JMJD2A Tudor inh inconclusive, BAZ2B inh 71µM, G9a block 50µM
CCC(CC)C(=O)N1CCc2cc(OC)c(OC)cc2C1COc1ccc(C(=O)OC)cc1 (stereo unspecified)	none (no result: L3MBTL1 block, PI5P4Ka inh)
CC1CCCN(S(=O)(=O)c2ccc(N3CCCCS3(=O)=O)cc2)C1 (stereo unspecified)	none (no result: L3MBTL1 block, PI5P4Ka inh)
CC(=O)c1ccc(NC(=O)CSc2ccc(-c3ccc4c(c3)OCO4)nn2)cc1	JMJD2A Tudor inh inconclusive
CCn1c(O)c(N=NC(=O)CNC(=O)/C=C/c2ccco2)c2ccccc21	G9a block 56µM (no result: PI5P4Ka inh)
CCOC(=O)c1c(C)n(-c2ccc(C)cc2)c2ccc(OCC(O)CN3CCN(C)CC3)cc12 (stereo unspecified)	JMJD2A Tudor inh inconclusive, G9a block 50µM (no result: L3MBTL1 block, BAZ2B inh)
Cc1cc2cc(CN(CCCN3CCOCC3)C(=O)NC3CCCCC3)c(=O)[nH]c2cc1C	G9a block 14.1µM (no result: PI5P4Ka inh)
N=C(N)c1ccc(N)cc1	G9a block 1µM!
Cc1cc(C)c2c(=O)[nH]c(SCC(=O)N(C)C)nc2n1	none (no result: PI5P4Ka inh)
CCCCCCCCCCCCCCCCOP(=O)([O-])OCC[N+](C)(C)C	none (no result: L3MBTL1 block, JMJD2A Tudor inh, HP1b chromo inh, BAZ2B inh, PI5P4Ka inh)
COc1ccc(S(=O)(=O)c2cc3cc(C(C)(C)C)cc(O)c3oc2=O)cc1	JMJD2A Tudor inh inconclusive, BAZ2B inh 25µM, G9a block 16µM (no result: L3MBTL1 block, PI5P4Ka inh)
COc1ccc(C2Nc3ccccc3C(=O)N2CCO)cc1COc1ccc(NC(C)=O)cc1 (stereo unspecified)	JMJD2A Tudor inh 79µM (no result: L3MBTL1 block, HP1b chromo inh, BAZ2B inh, PI5P4Ka inh, G9a block)
CCN(CC)c1ccc(C=Nc2ccc(N(C)C)cc2)c(O)c1	JMJD2A Tudor inh 56.2µM, HP1b chromo inh inconclusive, BAZ2B inh 31.6µM, G9a block 0.562µM (no result: L3MBTL1 block)
c1cncc(CSc2ccc(-c3ccc4c(c3)OCO4)nn2)c1	G9a block 50µM (no result: L3MBTL1 block, BAZ2B inh)
Cc1ccccc1C(=O)Nc1ccc(S(=O)(=O)N2CCC(c3nc4ccccc4s3)CC2)cc1	none (no result: L3MBTL1 block, PI5P4Ka inh)
CCc1ccc2c(COC(=O)c3n[nH]c4ccccc34)cc(=O)oc2c1	JMJD2A Tudor inh inconclusive, G9a block 35µM
COc1cc(C(O)C(=O)O)ccc1O (stereo unspecified)	G9a block 11µM!
COc1ccc(C2/C(=C(/O)c3ccccc3)C(=O)C(=O)N2CC(C)O)c(OC)c1 (stereo unspecified)	JMJD2A Tudor inh 17.8µM, G9a block inconclusive
COc1ccc(C(=O)Nc2ccc3c(c2)n(C)c(=O)n3C)cc1OC	BAZ2B inh 56µM (no result: L3MBTL1 block)
N#Cc1ccc(NC(=O)CSc2cn[nH]n2)cc1	G9a block inconclusive (no result: L3MBTL1 block)
COc1ccc(CCNC(=O)CCc2c(C)nc3c4cccnc4nn3c2C)cc1OC	none (no result: L3MBTL1 block, PI5P4Ka inh)
CCc1ccc(NC(=O)CC2C(=O)N(c3cccc(C)c3)C(=O)N2Cc2ccco2)cc1 (stereo unspecified)	G9a block inconclusive (no result: L3MBTL1 block, PI5P4Ka inh)
O=C(Nc1ccc(-c2n[nH]c(=S)o2)cc1)c1ccccc1Cl	PI5P4Ka inh inconclusive, G9a block 1.8µM
